# Source: PubChem BioAssay (NCATS)
# Values without a mark were called inactive. Inconclusive results are not listed. Where a call stands in place of a potency, no number is given. Active and inactive are the calls of the source. Unless noted, calls follow the shape of the dose curve; as a rule, active = well fitted curve in the direction sought with a large enough effect; inconclusive = small, poorly fitted or top-dose-only effect, or another doubt; inactive = no such curve, though single readings can be large; an effect the other way counts as inactive or inconclusive.
# Tests used:
# [1] = Cytometric Cell-Based qHTS for Inhibitors of the mTORC1 Signaling Pathway in MEF (Tsc2-/-, p53-/-) Cells (AID 2660);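 also: percent of cells above a phospho-rpS6 to PI ratio cutoff in each well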
# How it was run: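 Immunofluorescence qHTS of rpS6 Ser235/236 phosphorylation: MEFs (Tsc2-/-, p53-/-) treated 24 h, 37 C, in DMEM + 10% FBS. Alexa-488 signal normalized to PI count, referenced to rapamycin (7.5 nM) and DMSO; PI cell number recorded for viability.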
# [2] = High Content Imaging Cell-Based qHTS for Inhibitors of the mTORC1 Signaling Pathway in MEF (Tsc2-/-, p53-/-) Cells (AID 2666); settings: at 38.3 µM (top of the series);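 also: percent of cells scored positive for phospho-rpS6 Ser235/236 immunostaining by imaging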
# How it was run: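 Read-out: % positive cells per well, with thresholds from highest- and lowest-signal wells, based on phospho-rpS6 (Ser235/236) intensity normalized to Hoechst nuclear stain. Cells: Tsc2-/-, p53-/- MEFs carrying empty vector; compound 24 hrs, 37 degree Celsius.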
# [3] = High Content Imaging Cell-Based qHTS for Inhibitors of the mTORC1 Signaling Pathway in MEF Cells (AID 2667); also: potency is read from the fitted curve at half-maximal effect
# How it was run: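 MEF (Tsc2-/-, p53-/-, WT Tsc2 re-expressed); cpd 24 h, 37 °C; PFA fix; Alexa-488 anti-p-rpS6 Ser235/236, PI, Hoechst; IN Cell imaging; Hoechst/Alexa-488 intensity ratio; % active cells, thresholds set from rapamycin and DMSO wells.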
# [4] = Cytometry Cell-Based qHTS for Inhibitors of the mTORC1 Signaling Pathway in MEF cells (AID 2668); also: potency is read from the fitted curve at half-maximal effect
# How it was run: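 Read-out: phospho-rpS6 Ser235/236 immunofluorescence normalized to propidium iodide intensity, scored as % active cells against a rapamycin (7.5 nM) threshold. Cells: Tsc2-/-, p53-/- MEFs stably expressing WT Tsc2, compound-treated 24 hrs at 37 degree Celsius.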
# [5] = target: Ubiquitin carboxyl-terminal hydrolase 2 (Homo sapiens) (UniProt O75604); test: qHTS Validation Assay for Inhibitors of Ubiquitin-specific Protease USP2a Using CHOP2 as the Reporter (AID 463106)
# Sequence of Ubiquitin carboxyl-terminal hydrolase 2 (Homo sapiens) (O75604 whole entry, looked up): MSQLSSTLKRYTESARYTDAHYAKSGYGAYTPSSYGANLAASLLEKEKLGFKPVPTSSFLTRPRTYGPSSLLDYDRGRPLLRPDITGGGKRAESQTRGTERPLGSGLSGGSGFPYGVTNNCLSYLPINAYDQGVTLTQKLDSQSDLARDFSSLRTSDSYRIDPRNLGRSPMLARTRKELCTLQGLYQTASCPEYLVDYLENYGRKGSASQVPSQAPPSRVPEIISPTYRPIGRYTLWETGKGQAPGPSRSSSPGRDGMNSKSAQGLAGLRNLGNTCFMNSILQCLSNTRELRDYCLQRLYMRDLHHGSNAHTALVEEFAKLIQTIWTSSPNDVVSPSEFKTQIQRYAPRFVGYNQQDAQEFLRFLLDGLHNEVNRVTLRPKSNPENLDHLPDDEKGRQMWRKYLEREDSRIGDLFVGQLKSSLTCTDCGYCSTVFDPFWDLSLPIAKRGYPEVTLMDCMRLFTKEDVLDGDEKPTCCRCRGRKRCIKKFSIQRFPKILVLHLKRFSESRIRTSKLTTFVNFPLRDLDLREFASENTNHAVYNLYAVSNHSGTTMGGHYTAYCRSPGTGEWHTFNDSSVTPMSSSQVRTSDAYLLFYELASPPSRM
# How it was run: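 USP2 core (10nM final) was preincubated with compound for 30min at RT in 20mM Tris-HCl pH 8.0, 2mM CaCl2, 2mM beta-mercaptoethanol, 0.05% CHAPS. Ub-CHOP2 and reporter substrate (25nM each) were added, and fluorescence (Ex 485/Em 531nm) was read after 60min.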
# [6] = target: DNA polymerase III PolC-type (Bacillus subtilis (strain 168)) (UniProt P13267); test: qHTS Validation Assay for the Inhibitors of DNA Replication in Gram-Positive Bacteria (AID 485295);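 also: reconstituted holoenzyme with PolC plus beta clamp SSB and primase; PicoGreen fluorescence of double-stranded DNA made on primed circular M13 template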
# Sequence of DNA polymerase III PolC-type (Bacillus subtilis (strain 168)) (P13267 whole entry, looked up): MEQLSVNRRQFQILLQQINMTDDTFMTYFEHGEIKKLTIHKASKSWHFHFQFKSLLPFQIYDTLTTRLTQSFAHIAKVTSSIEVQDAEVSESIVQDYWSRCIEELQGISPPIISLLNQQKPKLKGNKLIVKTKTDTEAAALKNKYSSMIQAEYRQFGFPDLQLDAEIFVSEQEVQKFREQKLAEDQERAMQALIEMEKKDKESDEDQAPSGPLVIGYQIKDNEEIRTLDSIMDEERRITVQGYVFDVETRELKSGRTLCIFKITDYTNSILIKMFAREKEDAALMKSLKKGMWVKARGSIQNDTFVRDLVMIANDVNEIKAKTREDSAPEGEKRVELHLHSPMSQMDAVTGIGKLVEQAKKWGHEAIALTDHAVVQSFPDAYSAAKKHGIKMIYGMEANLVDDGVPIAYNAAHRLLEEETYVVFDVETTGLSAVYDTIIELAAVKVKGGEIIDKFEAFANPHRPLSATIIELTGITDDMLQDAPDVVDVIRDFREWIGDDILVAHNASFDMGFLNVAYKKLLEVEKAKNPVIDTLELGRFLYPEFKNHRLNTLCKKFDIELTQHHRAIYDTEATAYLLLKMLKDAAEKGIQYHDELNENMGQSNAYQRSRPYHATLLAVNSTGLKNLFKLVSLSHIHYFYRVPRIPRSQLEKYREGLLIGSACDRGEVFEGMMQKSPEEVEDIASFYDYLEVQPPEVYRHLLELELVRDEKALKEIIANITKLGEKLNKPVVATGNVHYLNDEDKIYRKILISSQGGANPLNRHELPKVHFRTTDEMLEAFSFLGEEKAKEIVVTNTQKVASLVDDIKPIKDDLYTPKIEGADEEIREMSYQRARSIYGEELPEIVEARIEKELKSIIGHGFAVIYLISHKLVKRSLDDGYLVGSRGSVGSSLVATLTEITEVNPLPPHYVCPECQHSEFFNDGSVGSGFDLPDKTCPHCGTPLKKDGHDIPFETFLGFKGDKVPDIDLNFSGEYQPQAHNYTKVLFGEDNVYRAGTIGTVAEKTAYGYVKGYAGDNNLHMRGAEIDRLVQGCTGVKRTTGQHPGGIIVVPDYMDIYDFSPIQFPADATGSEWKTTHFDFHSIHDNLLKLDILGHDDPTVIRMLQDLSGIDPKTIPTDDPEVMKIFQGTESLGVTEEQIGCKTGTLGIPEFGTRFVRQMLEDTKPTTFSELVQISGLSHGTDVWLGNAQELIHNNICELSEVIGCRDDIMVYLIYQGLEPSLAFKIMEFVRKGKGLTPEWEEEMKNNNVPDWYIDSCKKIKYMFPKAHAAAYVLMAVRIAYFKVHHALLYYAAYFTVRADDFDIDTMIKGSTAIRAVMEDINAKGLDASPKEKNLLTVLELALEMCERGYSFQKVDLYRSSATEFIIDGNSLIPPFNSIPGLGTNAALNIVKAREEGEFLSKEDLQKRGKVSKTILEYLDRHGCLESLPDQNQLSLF
# How it was run: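 PicoGreen fluorescence (ex 480–485/em 535–540 nm) reports dsDNA synthesized on ssM13Gori template with dNTPs/NTPs. Enzyme: holoenzyme rebuilt from purified PolC, beta subunit, SSB and primase. Compound preincubated before substrate addition; RT throughout.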
# [7] = target: Tumor susceptibility gene 101 protein (Homo sapiens) (UniProt Q99816); test: qHTS Validation Assay for Iinhibitors of HIV-1 Budding by Blocking the Interaction of PTAP/TSG101 (AID 485342; calls by dose curve)
# Sequence of Tumor susceptibility gene 101 protein (Homo sapiens) (Q99816 whole entry, looked up, the tested form may be a part): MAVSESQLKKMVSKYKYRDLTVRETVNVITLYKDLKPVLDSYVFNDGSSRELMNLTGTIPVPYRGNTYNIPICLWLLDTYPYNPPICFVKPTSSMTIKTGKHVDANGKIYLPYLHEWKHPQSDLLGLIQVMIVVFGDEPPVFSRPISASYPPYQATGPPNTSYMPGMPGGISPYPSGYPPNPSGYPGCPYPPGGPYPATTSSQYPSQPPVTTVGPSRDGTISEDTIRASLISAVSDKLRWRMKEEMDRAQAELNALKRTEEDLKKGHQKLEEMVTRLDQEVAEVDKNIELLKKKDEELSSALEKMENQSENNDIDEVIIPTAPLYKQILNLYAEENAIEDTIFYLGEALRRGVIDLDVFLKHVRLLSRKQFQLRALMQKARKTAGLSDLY
# How it was run: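 FP read-out: FITC-PTAP peptide, 50 nM final, binding Tsg101 binding domain, 10 uM final; 20 min r.t.; 10 mM HEPES pH 7.5, 0.15 M NaCl, 0.01% Tween 20, 3 mM EDTA, 0.1 mM TCEP.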
# [8] = target: Beta-2 adrenergic receptor (Homo sapiens) (UniProt P07550); test: qHTS validation assay of beta-arrestin-biased ligands of beta2-adrenergic receptor (AID 485366)
# Sequence of Beta-2 adrenergic receptor (Homo sapiens) (P07550 whole entry, looked up): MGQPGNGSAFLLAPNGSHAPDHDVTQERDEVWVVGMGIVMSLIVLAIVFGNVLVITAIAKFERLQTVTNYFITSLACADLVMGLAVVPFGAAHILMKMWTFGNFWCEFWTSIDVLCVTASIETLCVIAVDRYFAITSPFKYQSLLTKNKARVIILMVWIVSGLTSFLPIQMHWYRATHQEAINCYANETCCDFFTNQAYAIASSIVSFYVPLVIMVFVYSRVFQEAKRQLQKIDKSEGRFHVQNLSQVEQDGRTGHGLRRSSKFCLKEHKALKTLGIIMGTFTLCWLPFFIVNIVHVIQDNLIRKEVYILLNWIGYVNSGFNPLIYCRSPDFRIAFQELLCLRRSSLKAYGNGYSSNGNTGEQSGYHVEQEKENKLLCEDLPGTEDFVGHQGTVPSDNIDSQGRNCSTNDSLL
# How it was run: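 Arrestin-recruitment (Tango) reporter: ligand-bound beta2-AR recruits beta-arrestin, releasing tTA, which upregulates luciferase. Titrations of up to 46 microM incubated 18 hr at 37 degrees C before luminescent readout.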
# [9] = target: Thioredoxin reductase 1, cytoplasmic (Rattus norvegicus) (UniProt O89049); test: qHTS Assay for Substrates of Mammalian Selenoprotein Thioredoxin Reductase 1 (TrxR1) (AID 488772);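 also: NADPH fluorescence in the first read after selenite addition and not the 8 min delta; a drop in NADPH fluorescence below the no-compound background marks a TrxR1 substrate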
# Sequence of Thioredoxin reductase 1, cytoplasmic (Rattus norvegicus) (O89049 whole entry, looked up): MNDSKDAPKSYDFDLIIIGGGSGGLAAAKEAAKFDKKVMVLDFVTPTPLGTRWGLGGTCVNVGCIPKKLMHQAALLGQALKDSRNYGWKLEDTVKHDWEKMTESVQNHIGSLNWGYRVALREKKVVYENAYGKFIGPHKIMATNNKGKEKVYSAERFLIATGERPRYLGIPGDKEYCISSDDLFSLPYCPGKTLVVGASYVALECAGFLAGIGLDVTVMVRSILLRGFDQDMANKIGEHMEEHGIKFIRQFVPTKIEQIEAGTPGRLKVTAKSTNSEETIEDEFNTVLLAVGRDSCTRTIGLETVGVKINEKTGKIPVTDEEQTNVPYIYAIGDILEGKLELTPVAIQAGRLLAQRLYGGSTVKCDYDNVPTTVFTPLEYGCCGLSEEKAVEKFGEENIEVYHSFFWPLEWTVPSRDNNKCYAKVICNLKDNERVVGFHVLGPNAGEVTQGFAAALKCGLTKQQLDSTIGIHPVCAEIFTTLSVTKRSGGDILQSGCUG
# How it was run: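 Quantitative HTS in Tris-HCl buffer at pH 7.5 with EDTA and Tween-20, using rat TrxR1, 400 uM NADPH and 400 uM selenite (final). A fall in initial NADPH fluorescence relative to background marked substrate behaviour.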
# [10] = target: Thioredoxin reductase 1, cytoplasmic (Rattus norvegicus) (UniProt O89049); test: qHTS Assay for Inhibitors of Mammalian Selenoprotein Thioredoxin Reductase 1 (TrxR1) (AID 488773); settings: Potency: inhibition;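 also: drop in NADPH fluorescence over an 8 min run after selenite addition; nearly all actives have a fitted effect of over 40% in size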
# How it was run: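 Steps: enzyme (90 nM) plus NADPH (400 uM final), 5 min at ~22 deg C; compound added, 15 min; selenite (400 uM final) added; fluorescence followed for 8 min. Concentration-response curves derived from the normalized delta values.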
# [11] = target: M-phase phosphoprotein 8 (Homo sapiens) (UniProt Q99549); test: qHTS Validation Assay for Inhibitors for MPP8 Chromodomain Interactions with Methylated Histone Tails (AID 488949); also: potency is read from the fitted curve at half-maximal effect; nearly all actives have a fitted effect of over 55% in size
# How it was run: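 AlphaScreen read-out: streptavidin donor and nickel chelate acceptor beads (final 10 ug/mL), 30 min in the dark at RT. Complex of 50 nM MPP8 and 50 nM b-H3(1-18)K9me3 peptide had been exposed to compounds for 30 min beforehand.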
# [12] = target: Chromobox protein homolog 1 (Homo sapiens) (UniProt P83916); test: qHTS Validation Assay for Inhibitors of HP1-beta Chromodomain Interactions with Methylated Histone Tails (AID 488953); also: potency is read from the fitted curve at half-maximal effect; nearly all actives have a fitted effect of over 50% in size
# Sequence of Chromobox protein homolog 1 (Homo sapiens) (P83916 whole entry, looked up): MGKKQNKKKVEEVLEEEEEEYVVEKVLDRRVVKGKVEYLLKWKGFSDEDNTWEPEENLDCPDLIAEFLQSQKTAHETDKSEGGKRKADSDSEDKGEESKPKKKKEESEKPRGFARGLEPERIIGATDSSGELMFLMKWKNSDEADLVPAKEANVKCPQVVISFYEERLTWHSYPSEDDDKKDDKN
# How it was run: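 Measured as loss of AlphaScreen luminescence from streptavidin donor and nickel acceptor beads (10 ug/mL final) bridging HP1-beta and biotin-H3(1-18)K9me3, each 50 nM. Compounds met the preassembled complex for 30 min at RT.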
# [13] = target: D(1A) dopamine receptor (Homo sapiens) (UniProt P21728); test: HTS Assay for Allosteric Agonists of the Human D1 Dopamine Receptor: Primary Screen for Agonists (AID 488981)
# Sequence of D(1A) dopamine receptor (Homo sapiens) (P21728 whole entry, looked up): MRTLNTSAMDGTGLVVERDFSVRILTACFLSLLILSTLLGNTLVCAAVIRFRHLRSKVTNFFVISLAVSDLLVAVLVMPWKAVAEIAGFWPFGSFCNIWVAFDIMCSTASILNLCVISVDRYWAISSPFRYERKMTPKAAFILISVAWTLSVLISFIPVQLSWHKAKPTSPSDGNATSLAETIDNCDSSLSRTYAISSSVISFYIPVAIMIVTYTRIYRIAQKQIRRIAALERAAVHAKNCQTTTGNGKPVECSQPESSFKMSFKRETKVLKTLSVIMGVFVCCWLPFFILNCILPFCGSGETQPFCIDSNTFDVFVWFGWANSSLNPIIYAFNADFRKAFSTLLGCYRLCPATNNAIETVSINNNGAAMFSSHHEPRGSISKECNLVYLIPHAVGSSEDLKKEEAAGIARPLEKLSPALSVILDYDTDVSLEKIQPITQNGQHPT
# How it was run: (§1)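 Tetracycline-induced HEK293 T-REx cells force-coupled to calcium signalling were incubated overnight at 30 C and dye-loaded at room temperature. Calcium flux over 180 s after compound addition flagged agonists; a further 180 s read after EC20 dopamine flagged potentiators.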
# [14] = target: D(1A) dopamine receptor (Homo sapiens) (UniProt P21728); test: HTS Assay for Allosteric Agonists of the Human D1 Dopamine Receptor: Primary Screen for Potentiators (AID 488982)
# How it was run: as §1
# [15] = target: D(1A) dopamine receptor (Homo sapiens) (UniProt P21728); test: HTS Assay for Allosteric Agonists of the Human D1 Dopamine Receptor: Primary Screen for Antagonists (AID 488983);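 also: calcium flux response to an EC80 dopamine challenge measured with no-wash dye; nearly all actives have a fitted effect of over 65% in size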
# How it was run: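 Screening of inducible HEK293 T-REx D1 cells: compound first, EC80 dopamine 180 s later, each phase read kinetically for calcium over 180 s.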
# [16] = Validation screen for small molecules that induce genotoxicity in human embryonic kidney (HEK293T) cells expressing luciferase-tagged ELG1 (AID 493106)
# How it was run: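 Reporter-gene quantitative HTS in HEK293T cells carrying luciferase-tagged ELG1, whose level climbs under genotoxic stress. Compound exposure lasts 16 hr at 37 °C before luciferase detection.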
# [17] = target: ATPase family AAA domain-containing protein 5 (Homo sapiens) (UniProt Q96QE3); test: Validation screen for small molecules that inhibit ELG1-dependent DNA repair in human embryonic kidney (HEK293T) cells expressing luciferase-tagged ELG1 (AID 493107); also: potency is read from the fitted curve at half-maximal effect; nearly all actives have a fitted effect of over 70% in size
# How it was run: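 Quantitative HTS in HEK293T cells carrying luciferase-tagged ELG1, stimulated with 5-fluorouridine alongside compound for 16 hr. Loss of luciferase signal marks inhibition of ELG1 response.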
# [18] = qHTS for Inhibitors of Cell Surface uPA Generation: Validation Assay (AID 493164);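 also: RAW 264.7 macrophage cells exposed to compound for 18 h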
# How it was run: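 RAW 264.7, 4000 cells/well, o/n plating; cpd 7-pt 1:5 dilution 2.45 nM–38.3 uM final; 18 h, 37 C/5% CO2; ATP-Lite, 5 s luminescence exposure.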
# [19] = target: Ubiquitin carboxyl-terminal hydrolase 1 (Homo sapiens) (UniProt O94782); test: Inhibitors of USP1/UAF1: Pilot qHTS (AID 504865);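 also: rhodamine fluorescence freed from ubiquitin-rhodamine substrate followed over time; top concentration of the series differs between compounds; nearly all actives have a fitted effect of over 35% in size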
# How it was run: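 1nM USP1/UAF1 + cpd, 15 min RT; start w/ Ub-Rho 150nM final; kinetic FL 480/540 nm, 6 reads q60 s. Buffer 50mM HEPES pH 7.8, 0.5mM EDTA, 1mM TCEP, 0.01% Tween-20, 0.1 mg/ml BSA.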
# [20] = qHTS for Inhibitors of ATXN expression: Validation of Cytotoxic Assay (AID 588349);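 also: potency is read from the fitted curve at half-maximal effect; cells exposed to compound for 72 hr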
# How it was run: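 HEK293, compound dose series, 72 hr / 37 degrees C; viability via CellTiter Glo (intracellular ATP).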
# [21] = qHTS for Inhibitors of ATXN expression: Validation (AID 588378); also: potency is read from the fitted curve at half-maximal effect; nearly all actives have a fitted effect of over 75% in size
# How it was run: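 Cells: HEK293-ATXN2-FFLuc, phenol-red free DMEM, 2 h attachment. Compound pin-transfer, 24 h, 37 degrees C, 5% CO2. CellTiter-Fluor 30 min, Ex405/Em525; Bright-Glo 5 min, luminescence 2 s exposure.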
# [22] = qHTS of Trypanosoma Brucei Inhibitors: LOPAC Validation (AID 624147)
# How it was run: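 Quantitative HTS: titrated library compounds versus trypanosomal pyruvate kinase in TEA buffer (pH 7.2) containing KCl, MgCl2, BSA and Tween-20. Reactions were initiated with ADP, 130 uM final. Kinase-Glo Plus luminescence was read after 45 min at RT.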
# [23] = target: Glucagon-like peptide 1 receptor (Homo sapiens) (UniProt P43220); test: qHTS of GLP-1 Receptor Agonists: LOPAC Validation (AID 624148);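 also: higher luminescence signal means agonism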
# Sequence of Glucagon-like peptide 1 receptor (Homo sapiens) (P43220 whole entry, looked up): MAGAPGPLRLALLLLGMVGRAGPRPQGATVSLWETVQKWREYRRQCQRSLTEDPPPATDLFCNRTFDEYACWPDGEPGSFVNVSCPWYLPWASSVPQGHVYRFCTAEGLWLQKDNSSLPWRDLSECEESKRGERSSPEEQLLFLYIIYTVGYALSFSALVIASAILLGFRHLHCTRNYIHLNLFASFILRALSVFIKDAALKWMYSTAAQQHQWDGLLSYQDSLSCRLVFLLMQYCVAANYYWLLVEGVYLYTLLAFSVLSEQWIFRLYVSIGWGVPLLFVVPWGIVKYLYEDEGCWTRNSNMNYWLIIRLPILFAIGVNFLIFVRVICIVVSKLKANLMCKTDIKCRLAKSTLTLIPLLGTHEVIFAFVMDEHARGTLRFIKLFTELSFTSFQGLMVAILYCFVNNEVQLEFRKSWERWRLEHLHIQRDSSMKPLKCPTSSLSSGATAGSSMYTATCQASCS
# How it was run: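 HEK293 cells stably co-expressing a cAMP-responsive luciferase reporter and a hypersensitive GLP-1R were plated 12 h at 37 °C and exposed to compounds for 4-6 hr at 37 °C, 5% CO2. Luminescence was read 12 min after adding detection reagent.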
smiles,measurement,setting,value
O=C1c2ccccc2C(=O)c2c(NCCc3ccc(O)cc3)ccc(NCCc3ccc(O)cc3)c21,outcome,[1],inactive
same,outcome,[2],inactive
same,Potency,[3],4.65 µM (active)
same,Potency,[4],4.65 µM (active)
same,Potency,[5],inactive
same,Potency,[6],inactive
same,outcome,[7],inactive
same,outcome,[8],inactive
same,outcome,[9],inactive
same,Potency,[10],inactive
same,Potency,[11],2.12 µM (active)
same,Potency,[12],1.78 µM (active)
same,outcome,[13],inactive
same,outcome,[14],inactive
same,outcome,[15],inactive
same,Potency,[16],inactive
same,Potency,[17],14.6 µM (active)
same,outcome,[18],inactive
same,Potency,[19],inactive
same,Potency,[20],8.91 µM (active)
same,Potency,[21],8.91 µM (active)
same,outcome,[22],inactive
same,outcome,[23],inactive
